# Compound activity as filed in PubChem BioAssay.
# Most compounds without a hit are left out; they make up all but 19% or so of the library.
# ELG1 DNA repair: qHTS screen for small molecules that inhibit ELG1-dependent DNA repair in human embryonic kidney (HEK293T) cells expressing luciferase-tagged ELG1; HEK293T ELG1-luciferase reporter, luminescence, 16 h; DNA damage induced by 5-fluorouridine; Potency, µM (titrated, usually from 46.1 µM), hits mostly inhibitors; actives 2.3% (n = 330,000); AID 504467, 2011; note: nearly all actives have a fitted effect of over 55% in size
#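 Reporter activity after DNA damage by 5-fluorouridine is monitored. Compound-treated cells incubate 16 hr at 37 °C, then ONE-Glo is added for 30 min before luminescence reading.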
# IL-1B inflam inh: qHTS for Inhibitors of Inflammasome Signaling: IL-1-beta AlphaLISA Primary Screen. THP-1 LPS/ATP IL-1B secretion, AlphaLISA, 16 h; active compounds read low. activity change, % at 57.5 µM. actives 4.7% (n = 360,000); in the data active = activity change below about -50%; inconclusive = mostly about -30% to -49%
#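 THP-1 cells pretreated 1 hr with compounds (up to 57.5 uM final), then stimulated with LPS (250 ng/mL final) plus ATP (1.25 mM final); secreted IL-1B measured by AlphaLISA after 16 hr, decreased signal indicating inhibition.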
# TDP1 cell noCPT: qHTS for Inhibitors of human tyrosyl-DNA phosphodiesterase 1 (TDP1): qHTS in cells in absence of CPT | DT40 Tdp1-/- hTDP1 cells, no CPT, ATP luminescence, 48 h | Potency, µM (top dose mostly 46.2 µM), most hits filed as inhibitors | actives 15% (n = 420,000) | AID 686978, 2013; note: nearly all actives have a fitted effect of over 55% in size
#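 Cells were dispensed at 400 per well, compounds added by pin tool, plates incubated ≥48 hr at 37 °C, then CellTiter-Glo added for 30 min at room temperature before luminescence reading. Line: DT40 Tdp1-/- complemented with hTDP1; camptothecin omitted.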
# TDP1 cell CPT: qHTS for Inhibitors of human tyrosyl-DNA phosphodiesterase 1 (TDP1): qHTS in cells in presence of CPT; actives 12% (n = 420,000); chicken DT40 Tdp1-/-;hTDP1 cells + 20 nM CPT, ATP luminescence, 48 h; Potency, µM (top dose mostly 46.2 µM), usual class: inhibitors; note: nearly all actives have a fitted effect of over 55% in size
#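 Chicken DT40 Tdp1-/- cells complemented with human TDP1, 400 cells/well, exposed to compounds plus 20 nM camptothecin for at least 48 h at 37 C; viability read as ATP content by CellTiter-Glo luminescence.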
# HT1080NT lethal: qHTS for induction of synthetic lethality in tumor cells producing 2HG: qHTS for the HT-1080-NT fibrosarcoma cell line; HT-1080-NT fibrosarcoma viability, CellTiter-Glo ATP luminescence, 48 h; Potency, µM (top dose mostly 46.1 µM), actives largely listed as cytotoxic; actives 1.6% (n = 360,000); AID 686970, 2013;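 note: NT is the 2HG producing partner of a matched IDH1 knockdown line; nearly all actives have a fitted effect of over 55% in size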
#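 Toxicity toward the 2HG-producing NT line was scored as %Activity, normalised to DMSO and no-cell wells, from CellTiter-Glo luminescence after 48 hours' treatment.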
# HT1080 IDH1KD tx: qHTS for induction of synthetic lethality in tumor cells producing 2HG: qHTS for the HT-1080-IDH1KD cell line | HT-1080 IDH1 knockdown viability, ATP luminescence, 48 h | Potency, µM (doses to about 46.1 µM), actives largely listed as cytotoxic | actives 2% (n = 360,000)
#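 Assay cells: HT-1080 with IDH1 knockdown, 750 per well, RPMI/5% FBS. Exposure: 48 h at 37 °C following 2 h pre-incubation. Read: CellTiter-Glo luminescence; fitted concentration-response, curve class assigned.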
# Numbers stand for hits; . = inactive; ? = inconclusive; / = no result given; [ ] = another dose, or the depositor's remark. Unless noted, calls come from the whole dose curve; as a rule, active = well fitted curve in the direction sought with a large enough effect; inconclusive = small, poorly fitted or top-dose-only effect, or another doubt; inactive = no such curve, though single readings can be large; an effect the other way counts as inactive or inconclusive.
SMILES,ELG1 DNA repair,IL-1B inflam inh,TDP1 cell noCPT,TDP1 cell CPT,HT1080NT lethal,HT1080 IDH1KD tx
CCOC(=O)c1cc(-c2ccc(C)cc2)n(CC(=O)NCc2ccco2)c1C,.,.,.,.,.,.
Cc1cc(S(=O)(=O)Nc2ccc3ccccc3c2)c(C)s1,.,.,11µM,10µM,13µM,14µM
NS(=O)(=O)c1ccc(NC(=O)COC(=O)c2cn(-c3ccccc3)nc2-c2ccc(F)cc2)cc1,.,.,?,?,.,?
CSc1ccccc1NC(=O)COC(=O)c1ccccc1Cc1ccccc1,.,.,.,.,.,.
C=CCC[C@@H](Cc1ccc(F)cc1)C(=O)OC[C@@H](NC(=O)[C@H](CC=C)CC(=O)NCCO)C(C)(C)C,.,.,?,?,.,.
O=C(c1ccco1)N1CCCC(c2nc(-c3ccc(S(=O)(=O)NCc4ccccc4)cc3)no2)C1 (stereo not given),20.6µM,?,18.4µM,13µM,?,?
CCN(C(=O)CSc1nnnn1C)C1CCS(=O)(=O)C1 (stereo not given),.,.,.,.,.,.
CC1=C(C(=O)Nc2ccc(C)cc2C)C(c2cccs2)n2nc(SCc3ccccc3Cl)nc2N1 (stereo not given),/,/,6.5µM,10µM,/,/
COc1cc(CNCCSc2nnnn2C)cc(Br)c1OCc1ccccc1,?,.,?,?,.,.
COc1cc(NC(=O)c2noc3c2CCc2ccccc2-3)cc(OC)c1OC,/,/,16µM,7.3µM,/,/
CC(C)c1ccc(/C=C/c2[nH]c(=O)[nH]c(=O)c2[N+](=O)[O-])cc1,.,-82,?,.,.,?
CCN(CC)CCCN(Cc1cc2cc(OC)c(OC)cc2[nH]c1=O)C(=O)Nc1ccccc1,?,?,.,?,.,.
Cc1ccc(S(=O)Cc2ccc(C(=O)NC3CCCCCC3)o2)cc1 (stereo not given),/,/,16.4µM,?,/,/
Cc1nc([N+](=O)[O-])c(Br)n1Cc1ccccc1,?,.,6.5µM,5.2µM,?,?
CC(C)c1ccc(/C=C/C(=O)NC(=S)NN2CCOCC2)cc1,?,.,?,?,.,.
CO[C@H]1[C@H](NC(=O)c2ccco2)c2ccccc2C12CCN(Cc1cnn(-c3ccccc3)c1)CC2,/,/,.,.[9.04 µM],/,/
COc1ccc(C(=O)Nc2ccccc2SCc2cc(=O)c3cccc(C)c3[nH]2)cc1,/,/,?,.,/,/
CC(=O)/C(C#N)=C1\NC(=O)C(Cc2ccc(C)c(Cl)c2)S1 (stereo not given),.,.,2.1µM,10µM,.,?
Cc1ccc(-n2ncc(C(=O)N3CCN(Cc4ccccc4)CC3)c2C2CCN(C(=O)OC(C)(C)C)CC2)cc1,/,/,.,?,/,/
COc1cc(-c2ccc(NC(=O)CN3CCC(C)CC3)c(OC)c2)ccc1NC(=O)CN1CCC(C)CC1,.,.,18µM,23µM,.,.
COc1ccc(-n2c(-c3ccccc3)nnc2-c2ccc(Cl)cc2)cc1,.,.,?,.,.,.
COc1cc2c(cc1OC)C(COc1cccc(C(F)(F)F)c1)N(C(=O)c1ccc(S(=O)(=O)N3CCCC3)cc1)CC2 (stereo not given),/,/,.,.,/,/
CCc1ccc(C(=O)CN2C(=O)NC3(CCCCCC3)C2=O)cc1,?,.,23µM,?,.,.
CCC(C)Oc1ccc(C(=O)Nc2ccc(CN3CCOCC3)cc2)cc1 (stereo not given),?,?,14.6µM,20.6µM,?,.
COC(=O)C1=C(COc2ccc(C=O)cc2OC)NC(=O)NC1c1cc(C)ccc1C (stereo not given),.,.,14.6µM,?,.,.
SMILES,ELG1 DNA repair,IL-1B inflam inh,TDP1 cell noCPT,TDP1 cell CPT,HT1080NT lethal,HT1080 IDH1KD tx
O=C(c1cc(COc2ccc(F)cc2Cl)on1)N1CCCC(c2ccccc2)C1 (stereo not given),.,-63.8,?,?,.,?
CCOc1ccc2[nH]c(=O)c(CN(CC3COCCO3)C(=O)C3CC3)cc2c1 (stereo not given),.,.,.,.,.,.
CCCSc1oc(-c2cccs2)nc1S(=O)(=O)c1ccc(C)cc1,/,/,?,18.4µM,/,/
CC(C)(C)OC(=O)n1cc(CCO)c2ccccc21,?,.,.,.,.,.
O=C1CCCc2c1[nH]c1ccccc21,.,.,.,?,.,.
COCc1cccc(-c2csc(C(C)(O)c3cccc(OC)c3)n2)c1 (stereo not given),/,.,?,13µM,?,?
Cc1ccc(CNc2ncnc3c2c(-c2ccccc2)cn3-c2cccc(Cl)c2)cc1,/,/,18µM,?,/,/
O=C(Nc1ccc(CN2CCOCC2)cc1)c1ccc(Br)cc1,.,.,.,.,.,.
C=CCNc1nnc(SC2CC(=O)N(c3ccc(OCCC)cc3)C2=O)s1 (stereo not given),.,.,4.11µM,1.84µM,?,?
COc1ccc(NC(=O)CN2CCC(NC(=O)C3CCCCC3)CC2)c([N+](=O)[O-])c1,.,.,.,.,.,.
COc1ccc(C(=O)N/N=c2\oc3ccccc3cc2C(=O)NCc2ccccc2)cc1,10µM,.,15µM,16µM,.,.
COC(=O)C1CCN(C2CN(Cc3ccc(F)cc3)S(=O)(=O)C2)CC1 (stereo not given),/,.,.,.,.,.
O=c1c2ccccc2sn1-c1cccc(Cl)c1,/,-102,2.3µM,1.8µM,.,?
CCc1ccc(-c2nc(SCC(=O)NCC3CCCO3)c(-c3ccc(C)cc3)[nH]2)cc1 (stereo not given),/,/,?,.,/,/
CCN(Cc1ccccc1)S(=O)(=O)c1ccc(C(=O)N2CCN(c3nc4ccccc4s3)CC2)cc1,12µM,.,9.2µM,15µM,.,.
COc1cccc2cc(C(=O)NCCc3ccccc3)oc12,.,.,?,.,.,.
Cc1cccc(C)c1OCC(=O)Nc1nc(-c2ccc(Br)cc2)ns1,/,/,16µM,?,/,/
CCC(C(=O)N(C)Cc1ccccc1)n1nc(C)c2sc3ccccc3c2c1=O (stereo not given),/,/,16.4µM,?,/,/
O=C(Cc1ccc(Cl)c(Cl)c1)N1CCOCC1,?,.,.,.,.,.
